Reference: ChEMBL document CHEMBL3988442, “University of Dundee, Small-Polar-MMV Screening Library” (2021)
Among all 48,000 compounds or so, about 13,000 (27%) showed an effect of 50% or more. The list shows a part of the results.

Tested on: Wolbachia pipientis
Assay: Anti-Wolbachia Cell-Based Screen
Format: functional
Parameters: scale not given: in the data most compounds retested in dose-response had high values
Conditions: 5 µM

SMILES	Percent Effect [%]
O=C(CNCC1(O)CCCN(Cc2cccc(F)c2F)C1=O)NC1CC1 (centres undefined)	-1.283
CN(C)CCO[C@@H]1CC[C@H]2[C@H]1OCCN2C(=O)CCc1ccccc1.O=C(O)C(F)(F)F	-7.187
CCCc1nc(C)c(C(=O)NC2CCN(CC(N)=O)CC2)s1	7.483
O=C(c1ccc2c(c1)OCO2)N1C[C@H](OCC2CC2)[C@H]2COC[C@H]21	-18.04
Cc1ccc(C(=O)N2CCN(CCCSCC#N)CC2)o1	-4.6
CCN(CC1CCCO1)C(=O)Nc1cc(C(N)=O)ccc1OC (centres undefined)	103.2
CN(C)C(=O)C1CN(Cc2ccccc2)CCN(S(C)(=O)=O)C1 (centres undefined)	1.114
CC(=O)c1cccc(OCC(=O)N(CC(C)C)C2CCN(C)CC2)c1	-3.463
Cn1nccc1-c1ncc2c(c1C(=O)O)CCN(Cc1ccccc1)C2.O=C(O)C(F)(F)F.O=C(O)C(F)(F)F.O=C(O)C(F)(F)F	-10.76
Cc1nc(CNCC2CN(C3CC3)CCO2)cs1 (centres undefined)	87.5
Cc1nnc(C(C)Nc2cccc(COCCOC(C)C)c2)o1 (centres undefined)	-13.05
CCCN1CCc2nc(N3CCOCC3)nc(NC(C)C)c2C1	-9.413
Cc1cccc(OC2CCN(C(=O)NCCn3ccnc3)CC2)c1C	-9.4
CSCCC1c2nc[nH]c2CCN1Cc1ccnc2ccccc12 (centres undefined)	14.89
Cn1cnc2c(N3CCCC3)nc(C3CCN(CC4CC4)CC3)cc21.O=C(O)C(F)(F)F.O=C(O)C(F)(F)F	-3.967
Cc1cccc(CN2C[C@H]3CCC[C@@]3(COCc3csc(C)n3)C2)n1.O=C(O)C(F)(F)F.O=C(O)C(F)(F)F	-5.241
CCCc1cc(N2CCCC2Cn2cc(C)cn2)n2ncnc2n1 (centres undefined)	-1.643
COc1ccc(-c2noc(CN3CC(n4cc(C)cn4)C3)n2)cc1	101.6
Cc1c(CN2CC[C@@H](N3CCC(O)CC3)[C@H](O)C2)[nH]c2ccc(Cl)cc12	105.3
OCC1(O)CCCN(Cc2noc(-c3ccccc3)n2)CC1 (centres undefined)	104.1

SMILES	Percent Effect [%]
Cc1nc(CCNC2CCN(Cc3ccccc3)C2)sc1C (centres undefined)	-12.11
CC(C)OC[C@H]1CCC[C@]12CN(S(=O)(=O)c1cccs1)CCO2	-17.54
O=C(CNc1nc(C2CC2)ns1)N1CCc2sccc2C1	-3.427
CCN1CCN(C(=O)c2cnc(Cc3c(Cl)cccc3Cl)nc2O)CC1	1.362
NCC(=O)N1CCC(c2cncc(Oc3cccnc3)n2)CC1	115.4
CC(C)(C)c1cc(C[C@H]2CNCC[C@H]2CC(=O)N2CCCCC2)no1	3.52
O=C(c1nc(COc2ccc3c(c2)OCO3)no1)N1CCCC1	8.865
CCCc1nc(C)c(CN2CC3(CCOC3)CCC2=O)s1 (centres undefined)	-4.631
CC(C)[C@H]1COC(=O)N1CC(=O)N(C)CCCn1cccn1	-1.545
CC(=O)Nc1ccc(CNCc2cccnc2N(C)C)cc1	96.06
Cc1nn(C)c2cnn(C(C)C(=O)NCc3cccnc3)c12 (centres undefined)	10.06
CSCC(=O)N1CCCN(c2ccccc2C)CC1	124.1
Cc1ccc2nc(CN(C)Cc3ccc(C)o3)cc(=O)n2c1	4.444
CCC(CO)NC(=O)Nc1cc(F)ccc1SCC(F)F (centres undefined)	1.4
COc1ccc(CNC(=O)c2ccc(=O)n(C)c2)cc1C	-12.06
O=C(Cc1cccs1)N1CCOC(c2cccc(O)c2)C1 (centres undefined)	-7.888
COCC(=O)N1CCOC(c2ccc(N(C)C)cn2)C1 (centres undefined)	108.5
CN(C)C(=O)COC1COC2(CCN(c3cccc(F)c3)CC2)C1.O=C(O)C(F)(F)F (centres undefined)	-1.854
Cc1nc(-c2ccccc2)nc2c1CCN(Cc1nccn1C)CC2	118.4
O=C([C@@H]1Cc2[nH]cnc2CN1Cc1cc2ccccc2o1)N1CCCC1	9.512

SMILES	Percent Effect [%]
Cc1nnc(NC(=O)CN2CCCC2c2noc(C3CC3)n2)s1 (centres undefined)	-18.02
O=C(Cc1ccccn1)N1CCc2c(O)nc(-c3cnccn3)nc2C1	94.87
Cc1ccccc1C(NC(=O)CCCS(C)(=O)=O)C(C)(C)C (centres undefined)	-11.53
CN1CCn2c(-c3cccc(F)c3)cnc2C12CCN(CC1CC1)CC2.O=C(O)C(F)(F)F.O=C(O)C(F)(F)F.O=C(O)C(F)(F)F	-9.47
CC1(C)OCC2(CO1)CN(S(=O)(=O)c1ccc(Br)s1)C2	-6.121
O=C(NS(=O)(=O)c1cnn(-c2ccccc2F)c1)c1ccoc1	8.506
O=C(NCCCO)C1CC(=O)N(c2n[nH]c3cccc(F)c23)C1 (centres undefined)	13.85
O=C(c1cnn(-c2ccccc2)c1)N1CCN(c2cnccn2)CC1	-7.881
COc1ccc(CN2CCCC(Nc3cccc(F)c3)C2)cc1O (centres undefined)	-4.671
Cn1cc(CN2CCCC23CCN(C(=O)c2cccn2C)CC3)cn1.O=C(O)C(F)(F)F	-11.73
Cc1ccc(N2CCOC(C)(C(=O)N(C)C)C2)nn1 (centres undefined)	160
CNS(=O)(=O)c1ccc(CN2CCN(Cc3ncccc3C)CC2)cc1	2.71
CCc1nc2c(NCC3COc4cc(OC)ccc4C3)ncnc2o1 (centres undefined)	-96.33
CS(=O)(=O)N1CCC2(CC1)CC(NCc1ccco1)c1ccccc12.O=C(O)C(F)(F)F (centres undefined)	91.69
COc1ccc(NC(=O)C2CCOC2)c(N2CCN(C(C)=O)CC2)n1 (centres undefined)	4.465
CC(C1CCN(Cc2ccccc2OC(F)F)CC1)N1CCOCC1 (centres undefined)	23.13
Cc1nc(-c2cc(F)c3c(c2)CC(CN)O3)c[nH]1 (centres undefined)	4.344
CC1CS(=O)(=O)CCN1Cc1ccccc1N(C)C (centres undefined)	-2.207
O=C(NCC(c1ccccc1)N1CCOCC1)Nc1cn[nH]c1 (centres undefined)	127.8
